The structures appear in SMILES notation. Hit rate of the full screen: of about 15,000 compounds, about 60 (0.4%) were called active. This is one part of a sample in which actives are shown more often than they occur. Rule as the data show it: active = activation above about 2.2%; inactive = the rest.

The experiment is described as follows: activates NOTCH signaling in reporter cells (AID 434982). The following applies: NOTCH signaling luciferase reporter cells, luminescence; at 2.5 µM; active compounds read high. For orientation: A reporter such as luciferase makes a cellular process visible.
With `CS(=O)(=O)c1csc(C(=O)NCc2cccnc2)c1Cl`, the activation was -0.31% (inactive).

As to `CC(C)S(=O)(=O)c1cscc1N/C=C(/C#N)C(=O)C1CC1`, the activation is 0% (inactive).

Take `N#CC1(C#N)C(c2ccc(Cl)c(Cl)c2)C1(C#N)C#N`: the activation is -0.6% (inactive).

`O=C(O)CC1(CC(=O)Nc2ccc(N3CCCCC3)cc2)CCCCC1`: the activation is -0.6% (inactive).

For `COC(=O)C1=C(NNc2ncc(Cl)cc2C(F)(F)F)CSC1`, the activation was -0.05% (inactive).

In the case of `Cc1cc(-c2nc(C(=O)NN3CCCCC3)cs2)no1`, the activation was -0.7% (inactive).

In the case of `O=C(Nn1cnnc1)c1ccc([N+](=O)[O-])cc1`, the activation was -0.58% (inactive).

Regarding `CCCCc1c(O)cc(-c2ccccc2)n(Cc2ccccc2)c1=O`, the activation was -0.19% (inactive).

With `NC(=O)C1CCN(CC(O)CSc2ccc(F)cc2)CC1` (stereo not given), the activation was -5.86% (inactive).

As to `CC(=O)Nc1ccc(F)cc1F`, the activation was 3.83% (active).

Regarding `O/N=C/c1ccc(F)c(Cl)c1`, the activation is 0.44% (inactive).

Take `Cc1ccc(OC(=O)c2cccc([N+](=O)[O-])c2)c(Br)c1`: the activation was 0.36% (inactive).

Consider `CNC(=S)Nc1cscc1S(=O)(=O)c1ccc(Cl)cc1`, for which the activation is -0.17% (inactive).

`O=S(=O)(NC1Cc2ccccc2C1)c1ccc(-c2csnn2)cc1`: the activation was -0.03% (inactive).

For `COC(=O)c1noc(C)c1-c1ccnn1C(=O)c1ccc(Cl)cc1`, the activation was 0.11% (inactive).

`O=C1Nc2ccccc2C12NNC(=S)NN2`: the activation is -0.45% (inactive).

For the compound `O=S(=O)(Oc1ncccc1C(F)(F)F)c1cccc(F)c1`, the activation was -0.36% (inactive).

As for `CCCC1NC(=O)NC(C)=C1C(=O)OCC` (stereo not given), the activation is -0.61% (inactive).

Consider `c1ccc(-c2nsc(N3CCNCC3)n2)cc1`, for which the activation was 0.94% (inactive).

Turning to `COc1cccc(/C=N/NC(=S)Nc2cc(C(F)(F)F)cc(C(F)(F)F)c2)c1O`, the activation was -0.66% (inactive).

With `CC(C)(C)c1cc(C(=O)/C=C2/NC(=O)CS2)no1`, the activation was 0.5% (inactive).

`COC(=O)c1ccccc1-c1c2ccc(=O)cc-2oc2cc(O)ccc12`: the activation is -0.07% (inactive).

On to `CC(=O)NC12CC3(C)CC(C)(CC(C)(C3)C1)C2`, for which the activation is 1.34% (inactive).

For the compound `Cc1nc(-c2ncc(-c3ccccc3)o2)c(C(F)(F)F)o1`, the activation is -4.8% (inactive).

For `CCCN(CCC)S(=O)(=O)c1ccc(C(=O)Oc2c(C)cccc2OC)cc1`, the activation is 0.36% (inactive).

For `Cn1cc(Cl)c(/C=C(\C#N)C(N)=O)n1`, the activation is -0.29% (inactive).

For the compound `CC(=O)Nc1cccc([N+](=O)[O-])c1`, the activation is 6.11% (active).

As for `Cn1c(=O)c2c(ncn2Cc2nnc(-c3ccccc3)o2)n(C)c1=O`, the activation is -0.05% (inactive).

Take `N#Cc1cc([N+](=O)[O-])c(N2CCCC2)cc1N1CCCC1`: the activation was -0.6% (inactive).

`OC(COc1ccc(Cl)c(Cl)c1)CN1CCC(Nc2nccc(C(F)(F)F)n2)CC1` (stereo not given): the activation was -0.76% (inactive).

Turning to `Cn1nccc1NC(=O)CC(CC(=O)O)c1ccccc1` (stereo not given), the activation is 0.57% (inactive).

Regarding `O=S(=O)(c1ccc(Cl)cc1)n1nccc1/C=C/c1cccs1`, the activation was 0.05% (inactive).

`CCOC(=O)C(=CNNc1ccc(C(=O)O)cc1[N+](=O)[O-])C(=O)OCC`: the activation was -0.57% (inactive).

As for `O=C(Cc1cccc2ccccc12)NNC(=O)Nc1ccc(Cl)cc1`, the activation is -0.03% (inactive).

For the compound `N#C/C(=C\c1cccs1)C(=O)NCCc1c[nH]c2ccccc12`, the activation is 0.42% (inactive).

With `NNC(=O)c1csc(-c2ccc(C(F)(F)F)cn2)n1`, the activation is -0.19% (inactive).

As to `O=C1c2ccccc2C(=O)N1CNc1ccc(C2CCCCC2)cc1`, the activation was -0.31% (inactive).

As to `Fc1ccc(NC(=S)N2CCN=C2Nc2ccc(F)cc2)cc1`, the activation was -1.11% (inactive).

For `Cc1ccc(S(=O)(=O)NC(=O)NNc2ncnc3scc(-c4ccccc4)c23)cc1`, the activation was -0.88% (inactive).

As for `Cc1ccc(S(=O)(=O)N/N=C/c2ccc(O)cc2O)cc1`, the activation was -0.7% (inactive).

On to `CSc1nsc(SC)c1C(=O)NC(=O)NNc1ccc(F)c(Cl)c1`, for which the activation was -0.35% (inactive).

Regarding `Oc1ccccc1C=NCCCN=Cc1ccccc1O`, the activation was -0.99% (inactive).

`CS(=O)(=O)Nc1ccc(/C(N)=N/OC(=O)c2cccs2)cc1`: the activation is -0.39% (inactive).

For `COC(=O)c1ccc(S(=O)(=O)N2CCN(c3ccc([N+](=O)[O-])cn3)CC2)n1C`, the activation was 0.16% (inactive).

Turning to `c1ccc2c(-c3csc(-c4ccc5c(c4)OCCO5)n3)csc2c1`, the activation is -0.45% (inactive).

As to `CCOC(=O)/C=C(/Nc1ccccc1SC)c1ccccc1`, the activation is -0.36% (inactive).

For `CCOC(=O)/C(C#N)=C/N=C(N/N=C/c1cccs1)SC`, the activation was -0.19% (inactive).

As to `COC(=O)c1ccccc1NC(=O)c1ccc(Oc2cc(Cl)cc(Cl)c2)o1`, the activation was -0.31% (inactive).

Turning to `Cc1ccc(NC(C(=O)O)c2ccccc2)cc1` (stereo not given), the activation was -0.61% (inactive).

As for `COC(=O)c1sccc1S(=O)(=O)Nc1ccccc1Sc1ncnc2c(C)csc12`, the activation was -0.68% (inactive).

`CC(C)(C)OC(=O)n1ccc2cc(Br)ccc21`: the activation was -0.83% (inactive).

Take `Cn1c(SCC(=O)c2ccc(Cl)cc2)nnc1-c1cnccc1C(F)(F)F`: the activation is -0.25% (inactive).

Consider `N/C(=N\OC(=O)CCn1cccc(C(F)(F)F)c1=O)c1ccc(OC(F)(F)F)cc1`, for which the activation is -0.58% (inactive).

In the case of `CN(C)/C=C1/C(=O)NN=C1CSc1ccc(Cl)cc1`, the activation is -0.25% (inactive).

`Cc1nc(-c2ccccn2)n2nnnc2c1Cl`: the activation is -0.27% (inactive).

In the case of `COC(=O)/C(=C/c1ccccc1)c1ccccc1`, the activation is -0.19% (inactive).

As for `CN(C)c1ccc(/C=C(\C#N)S(C)(=O)=O)c(Cl)c1`, the activation was -0.47% (inactive).

Consider `Cc1[nH]c2c(F)cc(F)cc2c(=O)c1I`, for which the activation is -0.36% (inactive).

On to `CC1CN(c2ccc(NC(=S)NCc3cccs3)cc2)CC(C)O1` (stereo not given), for which the activation is -0.73% (inactive).

Take `CCOC(=O)Cc1cnc(NN=C2C3CC4CC(C3)CC2C4)s1`: the activation was -0.83% (inactive).

For `COC(OC)c1ccc(C#N)c(SCC(=O)Nc2ccc(C(F)(F)F)cc2)n1`, the activation was -0.25% (inactive).

For the compound `Cc1oc(C(C)(C)C)cc1C(=O)NC1Cc2ccccc2C1`, the activation is -0.44% (inactive).

For the compound `Cc1nc(-c2nnc(SCC(=O)c3ccc(F)cc3)n2C)cs1`, the activation is -0.64% (inactive).

Consider `CC(C)c1ccc(NNS(=O)(=O)c2ccc(Cl)c(Cl)c2)cc1`, for which the activation is -0.45% (inactive).

With `COc1ccc(CCN=C(C)c2cc(Cl)cc(Cl)c2O)cc1OC`, the activation is -0.13% (inactive).

In the case of `Cc1nc2c(ncn2-c2ccccc2)c(=O)n1NC(=O)CN1CCCC1`, the activation was -4.07% (inactive).

In the case of `O=C(Cn1c(=Nc2ccc(F)cc2)oc2ccccc2c1=O)c1ccccc1`, the activation was -0.66% (inactive).

On to `CCOc1c(N2CCCCC2)c(=O)c1=O`, for which the activation was -0.13% (inactive).

For the compound `O=C(Nc1ccc(Cl)cc1)c1csc(COc2ccc3nonc3c2)n1`, the activation was -0.05% (inactive).

On to `N#Cc1ccc(-c2csc(COc3ccccc3Cl)n2)cc1`, for which the activation was 0.49% (inactive).

As to `CCOC(=O)C(=CNc1nc(-c2ccc(Cl)cc2)cs1)C(=O)OCC`, the activation was -0.64% (inactive).

As to `COCCOc1ccc(NC(=S)N2CCOCC2)cc1`, the activation is 0.32% (inactive).

In the case of `N#C/C(=C\c1cccn1S(=O)(=O)c1ccccc1)C(=O)c1ccccc1`, the activation is 0.09% (inactive).

For `O=C(CSc1nnc(-c2ccncc2)o1)N1CCc2ccccc21`, the activation was -0.94% (inactive).

As to `COc1ccc(OC(=O)/C=C/c2sc3ccccc3c2C)cc1`, the activation is -0.25% (inactive).

In the case of `O=c1[nH]/c(=C/c2ccc(OC(F)(F)F)cc2)c(=O)[nH]/c1=C/c1ccc(OC(F)(F)F)cc1`, the activation was -0.83% (inactive).

For the compound `CCOC(=O)c1cc(CC)sc1NC(=O)c1cccnc1Oc1ccccc1`, the activation is 0.22% (inactive).

Turning to `Cc1noc(C)c1C(=O)c1c(C)[nH]n(-c2ccccc2)c1=O`, the activation was 0.14% (inactive).

As to `COc1cc(CC/C(C)=N/O)ccc1O`, the activation is 0.52% (inactive).

Take `Cn1/c(=N\N=C2CCCCC2)sc2ccccc21`: the activation was 0.03% (inactive).

Regarding `Cc1cc(/C(N)=N/OC(=O)c2cccs2)c(-c2ccccc2)o1`, the activation is 2.72% (active).

For the compound `Cc1noc(C)c1C(=O)Oc1cccc2cccnc12`, the activation was 0.63% (inactive).

On to `CCOC(=O)COc1cccc2c(C)cc(=O)oc12`, for which the activation was -0.24% (inactive).

With `O=C(Cn1nnc(N2CCOCC2)n1)N/N=C/c1ccc(-c2cccc([N+](=O)[O-])c2)o1`, the activation was -0.66% (inactive).

With `CC1(C)C2CC[C@](C)(C2)C1NC(=O)c1c(Cl)cccc1Cl` (stereo not given in full), the activation is -0.41% (inactive).

For `O=c1[nH]cc(Br)c(=O)[nH]1`, the activation is -0.83% (inactive).

Take `COc1ccc(Cc2nc(C(C)(C)C)cs2)cc1`: the activation was 0.28% (inactive).

Regarding `CCOC(=O)c1ccc(NC)c(N)c1`, the activation was -0.75% (inactive).

With `Cc1c(S(=O)(=O)N2CCOCC2)ccc(Cl)c1F`, the activation was -1.27% (inactive).

Take `O=C(Nc1ccc(OC(F)F)cc1)Nc1coc(-c2ccccc2)c1`: the activation is -0.11% (inactive).

With `CS(=O)(=O)/N=C(\N)c1ccncc1`, the activation is -1.1% (inactive).

As to `Clc1ccc(C2=NN(Cc3ccccc3)CC2)s1`, the activation is 0.29% (inactive).

As to `Cc1nc(-c2ccccc2)sc1-c1nnc(C2CC2)o1`, the activation was -0.45% (inactive).

As for `Clc1ccc(C=NCc2cccnc2)c(Cl)c1`, the activation was -0.28% (inactive).

Take `CCN=C(NCC)Nc1ccc(Cl)cc1`: the activation is -0.99% (inactive).

Take `CNC(=S)NNC(=O)c1cc(C)on1`: the activation was -0.11% (inactive).

Turning to `FC(F)(F)c1cc(-c2ccc(Br)cc2)n[nH]1`, the activation is 0.22% (inactive).

On to `O=C(Cc1cc(F)cc(F)c1)n1nccc1-c1cccs1`, for which the activation was -0.68% (inactive).

With `Cc1cc(C(F)(F)F)nc2c(-c3noc(-c4ccccc4)n3)cnn12`, the activation was -0.99% (inactive).

Regarding `O=C(O)c1ccccc1Nc1ccccc1F`, the activation was -0.29% (inactive).

The values above are taken from PubChem BioAssay AID434982 (The Scripps Research Institute Molecular Screening Center, 2010).
